# The panel holds about 79,000 compounds, 15% with a hit somewhere; the sample as a whole holds those more often. Active and inactive are the calls of the source. Rule as the data show it: active = growth inhibition above about 70%; inactive = the rest.
# Assay: NCI Yeast Anticancer Drug Screen. Data for the sgs1 mgt1 strain (AID 161);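 also: 0% = growth of cultures given vehicle only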
# Conditions: S. cerevisiae sgs1 mgt1 strain, at 50.0 µM, hits give high values
# Procedure, shortened: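 Percent growth inhibition was derived by comparing compound-exposed mutant yeast with vehicle-exposed cultures. The strain carries alterations in DNA damage repair.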
row,Compound,growth inhibition
1,COc1ccc2c(c1)Sc1c(Cl)c3c(c(Cl)c1=N2)Sc1cc(OC)ccc1N=3,0.7% (inactive)
2,COc1nc(NC2OC(COC(C)=O)C(OC(C)=O)C(OC(C)=O)C2OC(C)=O)c(C(=O)CCl)c(=O)[nH]1 (stereo not given),8.45% (inactive)
3,O=C(O)C(Cc1ccc2c(c1)CCC2)(Cc1ccc2c(c1)CCC2)C(=O)O,-4% (inactive)
4,Clc1cccc(Cl)c1C1SCc2nc3ncccc3n21 (stereo not given),34.4% (inactive)
5,COc1cccc(C2N(Cc3ccccc3OC)CCCN2Cc2ccccc2OC)c1,29.5% (inactive)
6,O=C(O)CC1CC2CC(=O)C1C2 (stereo not given),-14.7% (inactive)
7,CSCCCCCSC,-25.3% (inactive)
8,CCOC(=O)C1=C(C)NC(=O)NC1c1ccc(N(C)C)cc1 (stereo not given),23.2% (inactive)
9,CCc1cccc(CC)c1N=Cc1ccccc1O,21.6% (inactive)
10,NC(=O)c1cc(Cl)ccc1O,18.4% (inactive)
11,c1ccc(CCc2cccnc2)nc1,-21.6% (inactive)
12,Nc1c2cc3c(cc2c[n+]2ccc4ccccc4c12)OCO3,32.6% (inactive)
13,O=C1CCCC/C1=C1/SC(=Nc2ccccc2)C(=Nc2ccccc2)N1c1ccccc1,16.2% (inactive)
14,CCCOc1ccc(OCC(=O)c2ccccc2)cc1,25.8% (inactive)
15,CCCCOC(=O)NC(=O)c1cc2cc(I)cc(I)c2oc1=O,-7.75% (inactive)
16,N#CCCCCBr,-4.2% (inactive)
17,O=C1OC(=O)c2c1ccc1ccccc21,6.8% (inactive)
18,CCOC(=O)C[n+]1ccc(C(=O)OCC)cc1,0.05% (inactive)
19,C=C1OC(=O)C(N)=C1C(C)=O,9.05% (inactive)
20,CN(/N=C(\C(=O)O)c1ccccc1)C1=NCCN1,-4.65% (inactive)

row,Compound,growth inhibition
1,NNC(=O)CC(=O)Nc1ccccc1F,-6.4% (inactive)
2,CC(C)c1ccc(/C=C/C(=O)c2ccc([N+](=O)[O-])cc2)cc1,11.7% (inactive)
3,O=C(O)c1cccc(CO)c1O,-12.7% (inactive)
4,COC(=O)C(C)(Cc1ccc2c(c1)nnn2C(C)=O)NC(C)=O (stereo not given),-4.15% (inactive)
5,CC[C@@]12CCC(=S)N(CCSc3ccccc3)[C@@H]1c1c(n(S(=O)(=O)c3ccc(OC)cc3)c3ccccc13)CC2,0.3% (inactive)
6,CC(=O)OCC1OC(n2ncnc2CI)C(OC(C)=O)C(OC(C)=O)C1OC(C)=O (stereo not given),13.6% (inactive)
7,Cc1c(O)cc(O)c(C=O)c1C,16.1% (inactive)
8,Cc1cccc(C)c1NC(=O)/C(=N/NC(N)=S)C(C)C(=O)c1ccc(Cl)cc1 (stereo not given),19.6% (inactive)
9,O=C1C=C/C(=N/c2ccc(O)o2)c2ccccc21,20.1% (inactive)
10,Clc1ccccc1N=NNc1ccccc1Cl,7.05% (inactive)
11,NC1(c2ccccc2)CON=C(c2ccccc2)C1 (stereo not given),-5.8% (inactive)
12,CC(=S)NNC(=O)c1ccncc1,-8.2% (inactive)
13,COc1ccc(OC)c(C(N)=O)c1,-1.25% (inactive)
14,Clc1ccc(N=Cc2ccccc2)cn1,37% (inactive)
15,O=C1Cc2c([nH]c3c(Cl)cccc23)-c2ccccc2N1,-19.2% (inactive)
16,N#CC(CC(=O)c1ccccc1)c1ccccc1Cl (stereo not given),31.3% (inactive)
17,CCOC(=O)N1Cc2cc3ccc(OC)cc3nc2C1,-21.1% (inactive)
18,Cc1ccc2ccccc2c1C(=O)c1ccccc1Cc1cccc2ccccc12,10.6% (inactive)
19,Cn1c(=O)c2c(nc(NCCO)n2Cc2ccccc2)n(C)c1=O,7.2% (inactive)
20,Cc1cc(S(=O)(=O)Nc2nnc3c4ccccc4cnn23)c(S)cc1Cl,-21% (inactive)
